This is an account of results in PubChem BioAssay (EPA / NIEHS).

Records with an inconclusive call do not appear. Activity calls are given as the source filed them. How the source made its calls, unless noted: active means hit-call score of the fitted dose curve at least 0.9, where 1 is the maximum; inconclusive means response in the unintended direction; inactive means score below 0.9.

Chain of Estrogen receptor (Homo sapiens) (P03372 whole entry, looked up): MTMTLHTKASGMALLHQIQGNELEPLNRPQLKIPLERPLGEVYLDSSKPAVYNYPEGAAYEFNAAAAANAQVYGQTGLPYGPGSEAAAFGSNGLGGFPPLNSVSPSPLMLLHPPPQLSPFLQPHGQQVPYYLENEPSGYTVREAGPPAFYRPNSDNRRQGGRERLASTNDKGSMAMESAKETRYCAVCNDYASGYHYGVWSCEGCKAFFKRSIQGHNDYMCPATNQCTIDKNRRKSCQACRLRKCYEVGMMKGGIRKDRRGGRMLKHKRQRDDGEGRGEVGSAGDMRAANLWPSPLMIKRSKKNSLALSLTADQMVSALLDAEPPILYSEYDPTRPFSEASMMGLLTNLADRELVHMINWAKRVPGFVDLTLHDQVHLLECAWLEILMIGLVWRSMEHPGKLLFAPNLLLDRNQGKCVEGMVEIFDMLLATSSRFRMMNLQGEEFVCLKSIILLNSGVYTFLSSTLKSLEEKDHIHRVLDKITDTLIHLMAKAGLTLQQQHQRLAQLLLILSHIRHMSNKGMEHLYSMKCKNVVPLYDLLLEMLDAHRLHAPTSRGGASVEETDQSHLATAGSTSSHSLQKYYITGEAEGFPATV
Chain of Estrogen receptor beta (Homo sapiens) (Q92731 whole entry, looked up, the tested form may be a part): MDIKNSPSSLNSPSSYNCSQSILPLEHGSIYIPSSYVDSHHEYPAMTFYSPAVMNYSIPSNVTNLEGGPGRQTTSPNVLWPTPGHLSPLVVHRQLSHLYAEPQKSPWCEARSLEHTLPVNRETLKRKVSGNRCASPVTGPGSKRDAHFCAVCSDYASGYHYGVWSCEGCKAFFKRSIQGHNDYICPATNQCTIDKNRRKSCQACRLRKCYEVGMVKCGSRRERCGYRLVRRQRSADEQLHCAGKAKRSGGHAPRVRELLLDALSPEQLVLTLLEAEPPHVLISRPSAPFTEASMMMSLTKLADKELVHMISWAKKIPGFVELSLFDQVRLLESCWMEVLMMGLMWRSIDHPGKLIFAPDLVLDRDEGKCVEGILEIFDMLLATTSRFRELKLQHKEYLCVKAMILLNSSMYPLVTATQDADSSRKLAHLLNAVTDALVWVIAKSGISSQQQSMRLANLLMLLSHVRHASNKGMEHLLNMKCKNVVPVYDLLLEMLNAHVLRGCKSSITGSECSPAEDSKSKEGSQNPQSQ

The target in the first experiment is mouse Estrogen Receptor alpha (Era), Esr1 (gene 13982) (UniProt P19785). The experiment is described as follows: NVS_NR_mERa: NovaScreen (NVS) Nuclear Receptor Binding Assay for mouse Estrogen Receptor alpha (Era) (AID 2283378).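 Further: hit means loss of bound radioligand signal relative to DMSO.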 The essentials: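 Filter radiodetection of radioligand displacement from extracted receptor protein, measured 18 h post-dose. Single 25 uM concentration in duplicate initially, with concentration-series follow-up. Binding loss fitted relative to DMSO.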
Chain of mouse Estrogen Receptor alpha (Era), Esr1 (gene 13982) (P19785 whole entry, looked up): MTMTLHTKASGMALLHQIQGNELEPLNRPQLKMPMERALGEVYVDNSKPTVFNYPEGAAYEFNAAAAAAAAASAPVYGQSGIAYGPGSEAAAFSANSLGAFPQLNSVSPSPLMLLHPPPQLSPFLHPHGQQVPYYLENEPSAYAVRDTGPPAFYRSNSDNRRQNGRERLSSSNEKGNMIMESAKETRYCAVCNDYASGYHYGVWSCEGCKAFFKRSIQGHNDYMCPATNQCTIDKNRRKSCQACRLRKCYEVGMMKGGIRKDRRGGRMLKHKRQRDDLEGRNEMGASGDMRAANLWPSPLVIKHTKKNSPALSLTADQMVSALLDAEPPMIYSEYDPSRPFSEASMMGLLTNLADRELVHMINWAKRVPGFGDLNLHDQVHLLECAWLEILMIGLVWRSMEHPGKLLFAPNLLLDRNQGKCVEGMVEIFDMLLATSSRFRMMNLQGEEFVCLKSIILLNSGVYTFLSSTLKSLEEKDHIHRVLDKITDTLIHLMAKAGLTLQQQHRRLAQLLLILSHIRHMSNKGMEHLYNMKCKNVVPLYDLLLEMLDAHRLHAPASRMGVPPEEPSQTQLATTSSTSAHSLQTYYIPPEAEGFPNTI
For the molecule `CCCc1c(OCCCOc2ccc(OCC(=O)O)cc2)ccc(C(C)=O)c1O`, the outcome was inactive.
On the same count and under the same terms, under `O=C1c2ccccc2C(=O)N1SC1CCCCC1` stands “inactive”; under `Clc1ccc2c(c1)C(N1CCNCC1)=Nc1ccccc1O2`, “inactive”; under `c1cc(C(c2ccc(OCC3CO3)cc2)c2ccc(OCC3CO3)cc2)ccc1OCC1CO1` (stereo not drawn), “inactive”.
As for `NC(=O)Nc1ccc(Cl)cc1`, the call was inactive.
Still for that read-out and setting: under `CCCCCCCCCC=O` stands “inactive”.
With `O=Nc1ccc(Nc2ccccc2)cc1`, the AC50 (usually the midpoint of the concentration-response curve, whichever way the signal moves) was 46.4 µM (active).
For the molecule `COC(=O)C1=C(C)NC(C)=C(C(=O)OCCN(C)Cc2ccccc2)C1c1cccc([N+](=O)[O-])c1` (stereo not drawn), the call was inactive.
For the molecule `CCCCCCCCC=O`, the molecule was called inactive.
`O=C(O)CCSCCC(=O)O`: the molecule was called inactive.
On the same count and under the same terms, next, `Cc1cc(C2(c3cc(C)c(O)cc3C)OS(=O)(=O)c3ccccc32)c(C)cc1O`: “inactive”.
In the case of `CC1COc2ccccc2N1C(=O)C(Cl)Cl` (stereo not drawn), the half-maximal activity concentration (AC50) is 1.88 µM (active).

A further experiment has as its target Estrogen receptor beta (Homo sapiens) (UniProt Q92731). The experiment is described as follows: OT_ER_ERbERb_1440: Odyssey Thera (OT) 24-hour HEK293T Protein-Complementation Assay for Estrogen Receptor-beta/-beta Homodimer (AID 2283380).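 Further: scored as signal increase over DMSO baseline for both agonists and antagonists.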 The essentials:
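HEK293T cells stably expressing ER beta LBD (aa 310-547) homodimer fragment-complementation reporter, dosed 24 h. Cells formaldehyde-fixed, Draq5-stained; gain in nuclear (agonist) or nuclear plus cytoplasmic (antagonist) fluorescence versus DMSO read by laser scanning cytometry.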
As for `CC(C)=CCC[C@](C)(O)[C@@H]1CC=C(C)CC1`, the outcome was inactive.
Turning to `CC1(C)C(=O)N(Br)C(=O)N1Cl`, the outcome was inactive.
Still for that read-out and setting: next, `O=C1c2ccccc2C(=O)N1SC1CCCCC1`: “inactive”.
The same measure, in the same setting: next, `CCCCCCCCCCN`: “inactive”.
Still for that read-out and setting: under `CCCCCCCCCCCCCCCC(=O)O` stands “inactive”; under `NC(=O)Nc1ccc(Cl)cc1`, “inactive”; under `CCCCCCCCCC=O`, “inactive”.
With `O=Nc1ccc(Nc2ccccc2)cc1`, the call was inactive.
The same measure, in the same setting: next, `CCCCCCCCC=O`: “inactive”; `O=C1C(c2[nH]c3ccc(S(=O)(=O)O)cc3c2O)=Nc2ccc(S(=O)(=O)O)cc21`: “inactive”.
Still for that read-out and setting: under `Cc1ccc(C(C)C)cc1O` stands “inactive”; under `CCN(CC)c1ccc(C(=C2C=CC(=[N+](CC)CC)C=C2)c2ccc(S(=O)(=O)O)cc2S(=O)(=O)[O-])cc1`, “inactive”; under `O=C[C@@H](O)[C@H](O)[C@H](O)CO`, “inactive”.
On the same count and under the same terms, next, `NCCNCCN`: “inactive”.
Turning to `CCCCCCCCCCCCCCCCCC(=O)OCC(CC)CCCC` (stereo not drawn), the molecule was classed as inactive.
As for `O=C(Oc1ccccc1)c1ccc(O)cc1`, the half-maximal activity concentration (AC50) was 4.86 µM (active).
With `CCCCCC(CO)CCC` (stereo not drawn), the call was inactive.
For `CCCCC(CC)COC(=O)/C=C\C(=O)OCC(CC)CCCC` (stereo not drawn), the outcome was inactive.
`CC1COc2ccccc2N1C(=O)C(Cl)Cl` (stereo not drawn): the result was inactive.
Consider `CC1(C)[C@@H]2CC[C@@]1(C)[C@H](O)C2`, for which the molecule was called inactive.

The next experiment concerns the target Estrogen receptor (Homo sapiens) (UniProt P03372). The experiment is described as follows: OT_ERa_GFPERaERE_0480: Odyssey Thera (OT) 8-hour HeLa Transcription Induction Assay for Estrogen Receptor (AID 2283381; active means hit-call score of the fitted dose curve at least 0.9, where 1 is the maximum; inactive means score below 0.9). The procedure, abridged:
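HeLa cells dosed with compound and imaged by fluorescence microscopy at 8 h; GFP induction from an ERE reporter quantified by high-content image analysis and fitted as gain of signal against DMSO baseline.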
Turning to `O=C1c2ccccc2C(=O)N1SC1CCCCC1`, the molecule was called inactive.
Regarding `NC(=O)Nc1ccc(Cl)cc1`, the molecule was called inactive.
In the case of `CCCCCCCCCC=O`, the molecule was classed as inactive.
On to `O=Nc1ccc(Nc2ccccc2)cc1`, for which the AC50 was 72.3 µM (active).
Take `CCCCCCCCC=O`: the result was inactive.
On the same count and under the same terms, under `CC1COc2ccccc2N1C(=O)C(Cl)Cl` (stereo not drawn) stands “inactive”.
